# Hits are enriched below; roughly 9.9% of the tested compounds scored in any of these assays.
# Tau fibril FP: qHTS for Inhibitors of Tau Fibril Formation, Fluorescence Polarization. K18 P301L tau heparin fibrillization, Alexa594 FP, 6 h. Potency, µM (highest dose often 57.7 µM), inactives show top-dose activity, negative = inhibition, most hits filed as inhibitors. 280,000 compounds, 0.39% hits. AID 1468, 2008; further: nearly all actives have a fitted effect of over 55% in size
# Target sequence (P10636 561-689 P618L limits assumed): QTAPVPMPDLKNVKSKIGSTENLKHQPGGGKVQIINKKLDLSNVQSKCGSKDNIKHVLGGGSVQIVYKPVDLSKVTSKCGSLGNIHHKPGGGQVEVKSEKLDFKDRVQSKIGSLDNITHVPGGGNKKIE
#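 Human tau K18 […] P301L fragment, 15 uM unlabeled plus 0.24 uM Alexa 594-labeled tau (final), with compound and 20 uM heparin in 100 mM sodium acetate pH 7; 6 hr at 37 C, then Alexa 594 FP read.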
# Tau ThT inhib: qHTS for Inhibitors of Tau Fibril Formation, Thioflavin T Binding | recombinant tau K18 P301L, heparin-induced fibrillization, ThT fluorescence | 270,000 compounds, 2.1% hits | Microtubule-associated protein tau (Homo sapiens), P10636 | Potency, µM (series often up to 57.4 µM), for the others: at the top dose activity, negative = inhibition, usual class: inhibitors; further: nearly all actives have a fitted effect of over 55% in size
#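 Heparin-induced fibrillization of the P301L-mutant K18 repeat-domain fragment of human tau was followed by ThT binding in quantitative high-throughput format.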
# HPGD inh: qHTS Assay for Inhibitors of HPGD (15-Hydroxyprostaglandin Dehydrogenase) | purified HPGD, NADH fluorescence kinetic, PGE2 substrate | 15-hydroxyprostaglandin dehydrogenase [NAD(+)] (Homo sapiens), P15428 | Potency, µM, for the others: at the highest dose activity change, negative = inhibition, hits mostly inhibitors | AID 894, 2007 | 150,000 compounds, 4.3% hits; active means well fitted inhibition curve with a large enough effect, not every such curve was filed as active; inconclusive means small, poorly fitted or top-dose-only effect, or another doubt; inactive means no such curve, though single readings can be large or run the other way
#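 20 nM HPGD preincubated 15 min at room temperature with compound in 50 mM Tris-HCl pH 8, 0.01% Tween 20. Started with 1 mM NAD+ and 30 uM prostaglandin E2; NADH fluorescence (360/450 nm) read 5 times over 30-s intervals, last minus first.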
# ALDH1A1 block: qHTS Assay for Inhibitors of Aldehyde Dehydrogenase 1 (ALDH1A1) | Purified ALDH1A1, NADH fluorescence, propionaldehyde substrate | Potency, µM (series often up to 75.3 µM), inactives show at the top dose activity, negative = inhibition, hits mostly inhibitors | AID 1030, 2008 | Aldehyde dehydrogenase 1A1 (Homo sapiens), P00352 | 220,000 compounds, 7.3% hits; active means well fitted inhibition curve with a large enough effect, not every such curve was filed as active; inconclusive means small, poorly fitted or top-dose-only effect, or another doubt; inactive means no such curve, though single readings can be large or run the other way;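 further: plate controls were no enzyme wells and a reference inhibitor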
# Target sequence (P00352 whole entry, looked up): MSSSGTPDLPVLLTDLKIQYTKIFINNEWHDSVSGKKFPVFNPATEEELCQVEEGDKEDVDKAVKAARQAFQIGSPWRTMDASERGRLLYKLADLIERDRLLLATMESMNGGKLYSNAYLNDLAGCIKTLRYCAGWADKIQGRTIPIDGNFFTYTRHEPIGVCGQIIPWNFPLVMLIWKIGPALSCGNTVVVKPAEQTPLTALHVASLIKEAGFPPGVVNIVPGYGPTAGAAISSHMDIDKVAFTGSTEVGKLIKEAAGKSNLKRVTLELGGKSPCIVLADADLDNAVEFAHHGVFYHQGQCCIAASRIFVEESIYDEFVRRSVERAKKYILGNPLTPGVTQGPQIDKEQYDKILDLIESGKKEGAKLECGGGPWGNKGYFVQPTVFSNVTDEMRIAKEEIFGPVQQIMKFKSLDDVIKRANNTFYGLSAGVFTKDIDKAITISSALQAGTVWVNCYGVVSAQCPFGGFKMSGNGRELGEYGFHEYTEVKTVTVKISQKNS
# KDM4E inh: qHTS Assay for Inhibitors of Human Jumonji Domain Containing 2E (JMJD2E) | Lysine-specific demethylase 4E (Homo sapiens), B2RXH2 | JMJD2E catalytic domain, FDH-coupled NADH fluorescence (FDH is formaldehyde dehydrogenase) | Potency, µM (doses to about 57.1 µM), inactives show top-dose activity change, negative = inhibition, hits mostly inhibitors | 230,000 compounds, 1.6% hits | AID 2147, 2009; active means well fitted inhibition curve with a large enough effect, not every such curve was filed as active; inconclusive means small, poorly fitted or top-dose-only effect, or another doubt; inactive means no such curve, though single readings can be large or run the other way;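 further: 0% = wells with enzyme and -100% = buffer wells without enzyme; nearly all actives have a fitted effect of over 50% in size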
# Tau fluor cs: Counterscreen qHTS for Inhibitors of Tau Fibril Formation, Fluorescence Polarization; tau K18 P301L (four-repeat tau fragment) Alexa594 fluorescence, heparin fibrillization; 280,000 compounds, 0.93% hits; Potency, µM (top dose mostly 57.7 µM), inactives show top-dose activity change, negative = decrease; further: nearly all actives have a fitted effect of over 55% in size
#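 Human K18 P301L tau (15 uM unlabeled plus 0.24 uM Alexa 594-labeled, final) in 100 mM sodium acetate pH 7 was mixed with compound and 20 uM heparin and incubated 6 hr at 37 C.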
# An asterisk follows results filed as active; ? = inconclusive; . = no result given; [ ] = dose if it differs, or a comment. Unless noted, the call rests on the fitted dose curve; in most records, active means well fitted curve in the direction sought with a large enough effect; inconclusive means small, poorly fitted or top-dose-only effect, or another doubt; inactive means no such curve, though single readings can be large; an effect the other way counts as inactive or inconclusive. Unless noted, on the % scale 0 is the no-effect control and ±100 the full control effect; potency means the concentration at half of the fitted maximal effect.
SMILES,Tau fibril FP,Tau ThT inhib,HPGD inh,ALDH1A1 block,KDM4E inh,Tau fluor cs
O=C(CSc1cn(CCNC(=O)c2ccccc2)c2ccccc12)NCc1ccco1,-8%,?,-10%,?,-11%,-26%
CCCN1CCN(CC2=C(C(=O)OCC)C(c3ccc(OC(C)C)cc3)NC(=O)N2)CC1 (stereo unspecified),2%,-6%,.,.,.,-5%
CC(=O)Nc1ccc(S(=O)(=O)N2CCN(Cc3ccccc3[N+](=O)[O-])CC2)cc1,-6%,4%,.,22µM*,0%,-14%
COc1ccc(NC(=O)CC2C(=O)N(C)C(=S)N2CCc2ccc(F)cc2)cc1 (stereo unspecified),-19%,1%,.,.,-5%,?
O=C(O)CC(NNC(=O)c1ccccc1)C(=O)Nc1cccc([N+](=O)[O-])c1 (stereo unspecified),0%,.,.,.,-5%,6%
Nn1c(C2COc3ccccc3O2)n[nH]c1=S (stereo unspecified),?,?,.,4.5µM*,?,-14%
O=C1c2ccccc2C(=O)c2c(O)c(O)cc(O)c21,?,5µM*,25µM*,?,22µM*,14µM*[quencher]
CCOC(=O)CSC1=C(C#N)C(=O)NC(c2ccc(OC)cc2)S1 (stereo unspecified),-14%,?,-16%,20µM*,?,-6%
O=C(NC(=S)Nc1ccc(S(=O)(=O)Nc2nccs2)cc1)c1ccc(Br)o1,2%,-5%,.,32µM*,-3%,-4%
Cc1ccccc1-n1nnnc1SCC(=O)c1c(N)n(C)c(=O)n(C)c1=O,-3%,4%,.,0.35µM*,2%,-8%
O=C1CC[C@](CCc2nc3ccccc3[nH]2)(c2ccccc2)C(=O)N1,.,.,-3%,20%[13.5 µM],.,.
CCN(CC)c1ccc(/C=N/NS(=O)(=O)c2ccc(CNC(C)=O)cc2)cc1,0%,-2%,-11%,?,-12%,-19%
O=c1c(C/C=C/c2ccccc2)c(O)ccn1Cc1cccc(Cl)c1,?,2%,.,-10%,-4%,-26%
O=[N+]([O-])c1ccc(-c2c[nH]c(=S)[nH]2)cc1,?,25µM*,.,0.5µM*,22%,?
CCOc1ccc(NC(=O)CC2C(=O)N(c3ccccc3)C(=O)N2Cc2ccc3c(c2)OCO3)cc1 (stereo unspecified),-2%,4%,.,.,.,-19%
CC1CCc2nc3ncn(Cc4ccc(Cl)cc4)c(=O)c3cc2C1 (stereo unspecified),4%,0%,.,.,.,4%
CCN(CCCNC(=O)c1cc2cc3cc(C)ccc3nc2s1)c1cccc(C)c1,10%,?,.,.,.,7.9µM*[quencher]
Cc1cccn2c(=O)c3cc(C(=O)NCCc4ccccc4)c(=N)n(CCCn4ccnc4)c3nc12,25µM*,11µM*,.,5.6µM*,4%,11µM*[quencher]
CC(C)OCCCNc1ncc2c(n1)CC(c1ccc(N(C)C)cc1)CC2=O (stereo unspecified),0%,-5%,-17%,8.9µM*,-7%,3%
CN(C)c1nc2c(c(=O)[nH]c(=O)n2C)n1Cc1ccccc1Br,2%,-7%,18µM*,8%,8%,-5%
O=C1S/C(=C/c2ccc(N3CCOCC3)o2)C(=O)N1Cc1ccc(F)cc1,6%,?,-8%,2.2µM*,-6%,-9%
CN(C)c1ccc(N=C/C=C2\N(C)c3ccccc3C2(C)C)cc1,-7%,5µM*,-13%,?,?,?
O=C(NN=C1CCCCCCCCCCC1)c1ccccc1F,-4%,-4%,-9%,?,24%,9%
CS(=O)(=O)N1CCN(c2ccccc2NC(=O)c2ccc(Br)o2)CC1,6%,-8%,-7%,3.2µM*,5%,-7%
Cc1cc(C)c(NC(=O)CCN2CCCCC2)c(C)c1,4%,1%,.,.,.,2%
SMILES,Tau fibril FP,Tau ThT inhib,HPGD inh,ALDH1A1 block,KDM4E inh,Tau fluor cs
CC(=O)c1sc(Nc2ccc(C)cc2)nc1C,2%,-5%,.,-9%,2%,-9%
CC1(OC(=O)c2cccs2)C(=O)C=C2C=C3CCCN3C=C2C1=O (stereo unspecified),?,5µM*,-8%,2%[13.5 µM],5.6µM*,-23%[11.6 µM]
CCC1=NC(c2ccc(OC)cc2OC)N(O)C1(C)C (stereo unspecified),-2%,-20%,-11%,8.9µM*,-26%,-7%
COC(=O)c1cc2sccc2n1Cc1c(C)cc(C)cc1C,?,?,.,.,.,-11%
CN(C)S(=O)(=O)c1cccc(NC(=O)COC(=O)CCc2nc3ccccc3s2)c1,-6%,-6%,-8%,-15%,-10%,-6%
CCn1nc(C(=O)Nc2ccc(S(=O)(=O)Nc3nccs3)cc2)c2ccccc2c1=O,3%,-17%,-21%,28µM*,-3%,-26%
COc1ccc2[nH]c3c(NCCC4=CCCCC4)ncnc3c2c1,?,?,.,?,?,7.9µM*[quencher]
CN(C)c1ccc(C=NCC2(O)CCOC(C)(C)C2)cc1 (stereo unspecified),4%,1%,-13%,0.45µM*,-24%,1%
COc1cc(Br)cc(CN2CCN(C/C=C/c3ccccc3)CC2)c1O,?,-18%,-9%,3%,0%,-14%
CCc1ccccc1NC(=O)c1cn(C)c(=O)c2ccccc12,3%,4%,.,.,.,-2%
CC(C)c1ccccc1NC(=O)COC(=O)/C=C/c1cccc([N+](=O)[O-])c1,-4%,-8%,-5%,3%,7%,-12%
CCCc1[nH]n(-c2nc3ccccc3s2)c(=O)c1C=NCC(C)C,4%,-9%,-16%,13µM*,0%,-6%
N#CCCn1cc(C(=O)Nc2ccc([N+](=O)[O-])cc2)c(-c2cccs2)n1,?,?,-15%,22µM*,-4%,?
CCOC(=O)c1ccccc1NC(=O)CN1C(=O)CC(c2ccco2)Sc2ccccc21 (stereo unspecified),0%,-16%,.,.,.,-20%

# Assay outcomes deposited in PubChem BioAssay by National Center for Advancing Translational Sciences (NCATS).
